This is part of a sample that, as a whole, favours compounds with a hit. Of some 83,000 tested, about 20% had one in any assay.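 Negative percent growth values reflect cell death: -40 means 40% of the cells present at the start died, and -100 means all died.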 Unmarked numbers belong to inactive results. Active and inactive are the calls of the source. Rule for the calls: active = growth percent below 10; inactive = the rest.
How the values were obtained:
Assay in all cases: NCI-60 one-dose screen, 48 h (100 = growth as untreated, 0 = no growth, -100 = all killed)
[1] = tested on: HCT-15 colon; conditions: 10 µM unless noted
[2] = tested on: HT29 colon; conditions: 10 µM unless noted
[3] = tested on: SNB-75 CNS; conditions: 10 µM unless noted
[4] = tested on: U251 CNS; conditions: 10 µM unless noted
[5] = tested on: PC-3 prostate; conditions: 10 µM unless noted
[6] = tested on: SK-MEL-5 melanoma; conditions: 10 µM unless noted
[7] = tested on: UACC-62 melanoma; conditions: 10 µM unless noted
[8] = tested on: LOX IMVI melanoma; conditions: 10 µM
[9] = tested on: SK-MEL-28 melanoma; conditions: 10 µM unless noted
[10] = tested on: SK-MEL-2 melanoma; conditions: 10 µM unless noted
[11] = tested on: EKVX NSCLC; conditions: 10 µM unless noted
[12] = tested on: UO-31 renal; conditions: 10 µM unless noted
[13] = tested on: TK-10 renal; conditions: 10 µM unless noted
[14] = tested on: ACHN renal; conditions: 10 µM unless noted
[15] = tested on: CAKI-1 renal; conditions: 10 µM unless noted
[16] = tested on: A498 renal; conditions: 10 µM unless noted
[17] = tested on: CCRF-CEM leukemia; conditions: 10 µM unless noted
[18] = tested on: MOLT-4 leukemia; conditions: 10 µM unless noted
[19] = tested on: SN12C renal; conditions: 10 µM unless noted

Compound | growth [1] | growth [2] | growth [3] | growth [4] | growth [5] | growth [6] | growth [7] | growth [8] | growth [9] | growth [10] | growth [11] | growth [12] | growth [13] | growth [14] | growth [15] | growth [16] | growth [17] | growth [18] | growth [19]
Cc1ccc(C(SCCNCc2cc(N(C)C)ccn2)(c2ccccc2)c2ccccc2)cc1 | -68.8% (active) | -77.2% (active) | 8.64% (active) | -89.3% (active) | -43.4% (active) | -100% (active) | -64.4% (active) | -100% (active) | -95.3% (active) | -36.3% (active) | -24.8% (active) | 8.42% (active) | -4.26% (active) | 3.79% (active) | -10.4% (active) | -43.8% (active) | -3.65% (active) | 8% (active) | –
CC1(C)CC[C@]2(C(=O)Nc3ccc(Br)cc3)CC[C@]3(C)C(=CCC4[C@@]5(C)C[C@@H](O)[C@H](O)[C@@](C)(CO)C5CC[C@]43C)C2C1 (stereo partly drawn) | -13% (active) | -60.9% (active) | 57.8% | -18.9% (active) | -13.8% (active) | -94.4% (active) | 8.99% (active) | -86.7% (active) | – | -19.8% (active) | 15.5% | 21.1% | 22.5% | 17.7% | 20.6% | -45.2% (active) | -19.8% (active) | -10.5% (active) | –
COc1ccc(/C=C/c2nc3ccccc3n3c(-c4ccc(Cl)cc4)nnc23)cc1 | 93.3% | 102% | 61.2% | 87.5% | 77.1% | 98.6% | 81.3% | 88.5% | 104% | – | 88.7% | 66.4% | 106% | 93.5% | 72.2% | 85.3% | 78.1% | 72.6% | 91.7%
CCCCCCCCc1ccc(C(=O)Nc2cccc(P(=O)(O)O)c2)cc1 | 100% | 114% | 99.9% | 108% | 92.9% | 97.7% | 91.8% | 103% | 107% | 106% | 103% | 97.5% | 105% | 110% | 93.6% | 105% | 79.6% | 98.6% | –
CC(=O)OC[C@@]1(C)C2CC[C@]3(C)C(CC=C4C5CC(C)(C)CC[C@]5(C(=O)Nc5ccc(F)cc5)CC[C@]43C)[C@@]2(C)C[C@@H](OC(C)=O)[C@@H]1OC(C)=O (stereo partly drawn) | 33.8% | 34.7% | 54.4% | 40.3% | 34.5% | 8.24% (active) | 30.3% | 11.1% | 58.6% | 32.6% | 28.1% | 38.6% | 56.5% | 38.6% | 44.9% | 63.1% | 29.8% | 35% | –
Cc1ccc(C(=O)CSc2nc3ccc(F)cc3c(=O)n2-c2ccc(Cl)cc2)cc1 | 59.2% | 49.9% | -19.4% (active) | 19.6% | 25.9% | 68.1% | 71.4% | 60.7% | 77.2% | – | 51.1% | 56.4% | 83.7% | 33.3% | 10.1% | 55.7% | 75.8% | 82.4% | –
CC1(C)CC[C@]2(C(=O)Nc3ccccc3)CC[C@]3(C)C(=CCC4[C@@]5(C)C[C@@H](O)[C@H](O)[C@@](C)(CO)C5CC[C@]43C)C2C1 (stereo partly drawn) | 42.5% | 22.1% | 85.5% | 51.1% | 20.4% | 20.2% | 57.5% | 53.1% | – | 59.8% | 52.9% | 47.3% | – | 59.9% | 44.1% | 56.9% | 30.4% | 5.99% (active) | –
COc1ccc(N2N=C(c3ccc4c(c3)OCO4)CC2c2cccc(NC(=O)CCNS(=O)(=O)c3ccc(Cl)cc3)c2)cc1 (stereo not drawn) | 33% | 17.1% | 49.4% | 29.5% | 16.5% | 24.2% | 39.5% | 23.3% | 28.2% | 44.5% | 13.1% | 35.3% | 51.9% | 24.9% | 30.4% | -4.53% (active) | 18.7% | 10.3% | –
CCN(CC)c1ccnc(CNCCSC(c2ccccc2)(c2ccccc2)c2ccc(C)cc2)c1 | -92.4% (active) | -80.5% (active) | -51.2% (active) | -93% (active) | -76.6% (active) | -99.6% (active) | -96.2% (active) | -99.6% (active) | -97.5% (active) | -92% (active) | -84.9% (active) | -20.8% (active) | -85.7% (active) | -53% (active) | -92.3% (active) | -96.8% (active) | -40.9% (active) | -30.9% (active) | –

— PubChem BioAssay (NCI)
